Results as given in PubChem BioAssay (EPA / NIEHS).
Where a structure was tested more than once in an assay, its records may differ in their call. Activity calls are given as the source filed them. Rule for the calls: active = hit-call score of the fitted dose curve at least 0.9, where 1 is the maximum; inactive = score below 0.9.

Tests used:
[1] = ATG_CRE_CIS: Attagene CIS-FACTORIAL HepG2 Assay for human cAMP Responsive Element (CRE) binding protein 3 (AID 2282926); conditions: HepG2 CRE cis-reporter, Attagene multiplexed mRNA; actives raise or lower the signal
In short: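 Human liver HepG2, transient MRTU transfection, 24 h compound exposure. Total RNA → oligo(dT) RT → PCR → 6-FAM primer extension → HpaI cut → CE. Activity called both directions vs DMSO.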

[2] = target: CCAAT/enhancer-binding protein beta (Homo sapiens) (UniProt P17676); assay: ATG_C_EBP_CIS: Attagene CIS-FACTORIAL HepG2 Assay for human CCAAT/Enhancer Binding Protein (C/EBP) beta (AID 2282927); conditions: HepG2 Attagene cis-factorial transcription factor reporter; actives raise or lower the signal
Chain of CCAAT/enhancer-binding protein beta (Homo sapiens) (P17676 whole entry, looked up): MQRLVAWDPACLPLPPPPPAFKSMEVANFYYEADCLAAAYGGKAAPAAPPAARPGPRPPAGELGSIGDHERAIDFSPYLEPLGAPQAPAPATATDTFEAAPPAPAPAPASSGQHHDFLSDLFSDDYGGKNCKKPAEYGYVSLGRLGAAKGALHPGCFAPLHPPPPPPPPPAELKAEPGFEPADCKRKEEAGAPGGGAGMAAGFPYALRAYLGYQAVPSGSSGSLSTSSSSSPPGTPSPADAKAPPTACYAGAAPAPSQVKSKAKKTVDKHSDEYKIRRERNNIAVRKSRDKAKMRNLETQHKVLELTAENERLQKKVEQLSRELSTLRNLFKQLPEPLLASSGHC
In short: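 HepG2 transiently transfected with multiplexed reporter units under cis-regulatory promoters reporting endogenous C/EBPb activity. After 24 h exposure, reporter mRNA assayed by RT-PCR, fluorescent labelling, HpaI digestion and capillary electrophoresis; bidirectional fitting versus DMSO.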

[3] = ATG_CMV_CIS: Attagene CIS-FACTORIAL HepG2 Assay for human CMV (Internal Marker) (AID 2282928); conditions: HepG2 CMV promoter reporter, transcription factor profiling; actives raise or lower the signal;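 note: endpoint acts as a background internal control marker rather than a target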
In short: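 HepG2 cells transiently transfected with multiple cis-regulated reporter units; 24 h compound exposure. Reporter mRNA quantified by RT-PCR, 6-FAM primer-extension labeling, HpaI digestion and capillary electrophoresis; bidirectional fitting against DMSO baseline.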

[4] = ATG_DR4_LXR_CIS: Attagene CIS-FACTORIAL HepG2 Assay for human Liver X Receptor (LXR), DR4 submotif (AID 2282929); conditions: HepG2 Attagene DR4 cis-reporter, mRNA transcription; actives raise or lower the signal
In short: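 HepG2 cells were transiently transfected with multiple cis-regulated reporter units and dosed for 24 hours. The DR4 reporter mRNA was quantified by RT-PCR, 6-FAM labelling and capillary electrophoresis. Bidirectional fits used DMSO as baseline.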

[5] = target: Aryl hydrocarbon receptor (Homo sapiens) (UniProt P35869); assay: ATG_Ahr_CIS: Attagene CIS-FACTORIAL HepG2 Assay for human Aryl Hydrocarbon Receptor (Ahr) (AID 2282930); conditions: HepG2 AhR cis-factorial reporter transcription; actives raise or lower the signal
Chain of Aryl hydrocarbon receptor (Homo sapiens) (P35869 whole entry, looked up): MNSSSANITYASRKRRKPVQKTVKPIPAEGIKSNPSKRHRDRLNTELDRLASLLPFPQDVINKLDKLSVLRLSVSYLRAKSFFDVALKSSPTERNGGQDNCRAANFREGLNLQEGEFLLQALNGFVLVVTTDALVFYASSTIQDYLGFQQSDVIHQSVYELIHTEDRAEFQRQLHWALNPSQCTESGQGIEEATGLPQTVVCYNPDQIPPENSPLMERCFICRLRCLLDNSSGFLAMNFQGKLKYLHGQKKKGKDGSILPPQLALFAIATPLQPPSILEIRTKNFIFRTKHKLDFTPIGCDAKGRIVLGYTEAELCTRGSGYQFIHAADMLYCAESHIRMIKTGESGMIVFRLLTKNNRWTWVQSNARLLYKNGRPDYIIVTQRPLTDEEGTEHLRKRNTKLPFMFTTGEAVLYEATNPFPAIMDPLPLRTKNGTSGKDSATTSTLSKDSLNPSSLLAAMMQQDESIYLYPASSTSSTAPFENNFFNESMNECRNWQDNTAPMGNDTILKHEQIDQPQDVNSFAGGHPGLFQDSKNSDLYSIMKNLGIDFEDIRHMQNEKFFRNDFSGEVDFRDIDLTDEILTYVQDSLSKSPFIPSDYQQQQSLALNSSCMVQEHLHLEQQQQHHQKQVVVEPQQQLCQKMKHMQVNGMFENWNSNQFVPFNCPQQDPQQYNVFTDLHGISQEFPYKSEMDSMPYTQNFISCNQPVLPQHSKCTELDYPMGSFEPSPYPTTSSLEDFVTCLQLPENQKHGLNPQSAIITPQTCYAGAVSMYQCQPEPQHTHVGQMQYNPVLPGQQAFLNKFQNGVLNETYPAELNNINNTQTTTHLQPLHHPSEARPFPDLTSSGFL
In short: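 HepG2 cells transiently transfected with cis-element-driven multiplexed reporter units; endogenous AhR activity read as reporter mRNA 24 h after dosing, via RT-PCR, 6-FAM labelling, HpaI digestion and capillary electrophoresis. Bidirectional fit relative to DMSO.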

[6] = ATG_AP_1_CIS: Attagene CIS-FACTORIAL HepG2 Assay for human Activator Protein 1 (AP-1) (AID 2282931); conditions: HepG2 Attagene cis-factorial AP-1 reporter mRNA; actives raise or lower the signal
In short: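 HepG2 cells transiently transfected with cis-element-driven reporter transcription units, dosed for 24 hours. Reporter mRNA measured by RT-PCR, 6-FAM labelling, HpaI digestion and capillary electrophoresis. Bidirectional fitting against DMSO baseline.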

[7] = ATG_AP_2_CIS: Attagene CIS-FACTORIAL HepG2 Assay for human Activator Protein 2 (AP-2) (AID 2282932); conditions: HepG2 AP-2 cis-reporter, Attagene transcription factor profiling; actives raise or lower the signal
In short: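 Multiplexed mRNA reporter assay in HepG2: cis-regulated units report endogenous factor activity after 24 h treatment. Fluorescence from capillary electrophoresis of RT-PCR products gives the signal, with DMSO as baseline.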

[8] = ATG_BRE_CIS: Attagene CIS-FACTORIAL HepG2 Assay for human Bone Morphogenetic Protein (BMP) Response Element (BRE) (AID 2282933); conditions: HepG2 BMP response element reporter, Attagene transcription factor profiling; actives raise or lower the signal
In short: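 A HepG2 multiplex reporter system measured inducible reporter mRNA 24 h post-dosing. Detection: RT-PCR, 6-FAM primer extension, HpaI digestion, capillary electrophoresis. Activity fitted bidirectionally relative to DMSO.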

[9] = target: Retinoic acid receptor alpha (Homo sapiens) (UniProt P10276); assay: ATG_DR5_RAR_CIS: Attagene CIS-FACTORIAL HepG2 Assay for human Retinoic Acid Receptor Alpha (RARE), DR5 submotif (AID 2282934); conditions: HepG2 Attagene cis-factorial RARE DR5 reporter, mRNA; actives raise or lower the signal;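 for AC50: reporter responds to endogenous RAR alpha beta and gamma in HepG2 not RARA alone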
Chain of Retinoic acid receptor alpha (Homo sapiens) (P10276 whole entry, looked up): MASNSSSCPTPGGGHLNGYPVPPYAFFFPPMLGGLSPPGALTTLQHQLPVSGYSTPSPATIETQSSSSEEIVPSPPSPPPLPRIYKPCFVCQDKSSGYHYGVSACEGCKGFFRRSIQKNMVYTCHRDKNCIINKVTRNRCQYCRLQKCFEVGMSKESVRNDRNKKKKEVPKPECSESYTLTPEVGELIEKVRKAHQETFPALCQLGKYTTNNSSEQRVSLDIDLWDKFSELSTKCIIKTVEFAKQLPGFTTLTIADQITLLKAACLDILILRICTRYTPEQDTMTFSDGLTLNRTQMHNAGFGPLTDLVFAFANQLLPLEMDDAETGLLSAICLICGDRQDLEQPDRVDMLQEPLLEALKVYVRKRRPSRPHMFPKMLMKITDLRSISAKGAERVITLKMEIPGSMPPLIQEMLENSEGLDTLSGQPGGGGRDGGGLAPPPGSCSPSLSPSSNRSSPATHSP
In short: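 HepG2 cells transiently transfected with multiplexed reporter units; DR5 cis-element drives reporter through endogenous transcription factors. After 24 h dosing, reporter mRNA quantified by RT-PCR, fluorescent labeling, HpaI digestion and capillary electrophoresis; bidirectional fitting versus DMSO.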

[10] = target: Transcription factor E2F1 (Homo sapiens) (UniProt Q01094); assay: ATG_E2F_CIS: Attagene CIS-FACTORIAL HepG2 Assay for human E2F Transcription Factor 1 (AID 2282935); conditions: HepG2 Attagene cis-reporter, E2F reporter RNA transcripts; actives raise or lower the signal
Chain of Transcription factor E2F1 (Homo sapiens) (Q01094 whole entry, looked up): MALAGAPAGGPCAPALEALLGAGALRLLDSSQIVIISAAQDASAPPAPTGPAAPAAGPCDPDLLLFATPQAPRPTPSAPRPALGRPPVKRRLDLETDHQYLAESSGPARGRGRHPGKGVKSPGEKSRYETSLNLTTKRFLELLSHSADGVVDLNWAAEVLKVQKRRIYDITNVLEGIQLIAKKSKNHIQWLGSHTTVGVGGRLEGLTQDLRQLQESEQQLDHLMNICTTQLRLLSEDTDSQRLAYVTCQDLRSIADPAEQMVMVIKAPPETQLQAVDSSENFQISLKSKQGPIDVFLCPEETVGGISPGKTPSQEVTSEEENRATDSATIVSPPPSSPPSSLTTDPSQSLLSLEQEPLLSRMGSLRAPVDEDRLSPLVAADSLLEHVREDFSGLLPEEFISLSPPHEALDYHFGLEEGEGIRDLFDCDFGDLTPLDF
In short: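 Measures reporter transcript levels via RT-PCR with capillary electrophoresis detection in HepG2 cells harboring cis-regulated reporter units; 24 h post-dose; bidirectional curve fitting with DMSO as baseline.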

Measured: AC50

COc1cccc([C@H](O)C2CCN(CCc3ccc(F)cc3)CC2)c1OC
active: [4] 100 µM
inactive: all other assays above

CCCCCCCCCCCO
inactive: all assays above

CC(C)(C)c1csc(-c2cc3cc(OCc4ccccc4CC(=O)O)ccc3o2)n1
inactive: [7] | [9] | [10]
active: [1] 54.3 µM | [3] 33.4 µM | [4] 4.56 µM | [6] 33.4 µM | [8] 57.6 µM

C[C@]12CC[C@@H]3c4ccc(O)cc4CC[C@H]3[C@@H]1CC[C@H]2O
inactive: [1] | [4] | [6] | [7] | [8] | [9] | [10]
active: [3] 27.5 µM [middle of 4 runs] | [9] 5.92 µM

CCCCCc1ccc(N)cc1
active: [5] 65.5 µM | [6] 25.9 µM
inactive: [1] | [3] | [4] | [5] | [6] | [7] | [8] | [9] | [10]

CN(C[C@@H](CC[N+]12CCC(C3CCCCC3)(CC1)CC2)c1ccc(Cl)c(Cl)c1)C(=O)c1cc(C(F)(F)F)cc(C(F)(F)F)c1
not listed: [2]
inactive: all other assays above

O=C1O[C@H]([C@@H](O)CO)C(O)=C1O
not listed: [5] | [9]
inactive: all other assays above

COc1ccc2cc(S(=O)(=O)N[C@H](CC(=O)N[C@H](Cc3ccc(CN4[C@H](C)CCC[C@@H]4C)cc3)C(=O)N(C)C(C)C)c3ccc4c(c3)OCO4)ccc2c1
active: [1] 15.4 µM | [5] 14.7 µM | [6] 11 µM | [8] 11 µM | [10] 11 µM
inactive: [3] | [4] | [7] | [9]

c1ccc2n[nH]nc2c1
not listed: [2] | [5]
inactive: all other assays above

CN(C)c1ccc(C(=C2C=CC(=[N+](C)C)C=C2)c2ccc(N(C)C)cc2)cc1
active: [4] 2.86 µM | [6] 2.23 µM | [9] 2.58 µM
not listed: [2]
inactive: all other assays above

CCCCCCCCCCCCO
not listed: [2] | [5]
inactive: all other assays above

Oc1ccccc1
not listed: [2] | [5]
inactive: all other assays above

CCN(CC)C(=O)c1cc(S(=O)(=O)Cc2ccccc2)c(N2CCC(c3ccccc3)CC2)cc1N(CC)CCN(C)C
not listed: [2] | [5]
inactive: all other assays above

OCCO
not listed: [2] | [5]
inactive: all other assays above

Clc1cc(Cl)c2c(c1)N=C1CCCCCN1C2
active: [4] 78.1 µM
not listed: [2]
inactive: all other assays above

O=CCCCC=O
not listed: [5] | [9]
inactive: all other assays above

CC[C@H](NC(=O)c1cc(F)ccc1NS(=O)(=O)c1cccc2cccnc12)c1ccccc1
not listed: [2]
inactive: all other assays above

c1ccc(C[n+]2cccc3ccccc32)cc1
active: [3] 100 µM | [6] 41.1 µM
not listed: [2] | [5]
inactive: all other assays above

CCCCCCCCOC(=O)c1cc(O)c(O)c(O)c1
active: [6] 6.37 µM
not listed: [2]
inactive: all other assays above

Cc1ccc2oc(CN(Cc3ccccc3)C(=O)Nc3c(F)cc(F)cc3F)c(-c3ccc(Cl)cc3)c2c1
not listed: [2] | [5]
inactive: all other assays above
